Hits are enriched below; roughly 2.4% of the tested compounds scored in any of these assays.
L3MBTL1 inh – qHTS Assay for the Inhibitors of L3MBTL1 | AlphaScreen L3MBTL1–H3K9me1 peptide binding | AID 485360, 2010 | Lethal(3)malignant brain tumor-like protein 1 (Homo sapiens), Q9Y468 | Potency, µM (top dose mostly 57.1 µM), for the others: at the top dose activity, negative = inhibition, hits mostly inhibitors | 230,000 compounds, 0.66% hits; further: potency means the concentration at half of the fitted maximal effect; on the % scale 0 is the no-effect control and ±100 the full control effect; nearly all actives have a fitted effect of over 60% in size
Target sequence (Q9Y468 whole entry, looked up): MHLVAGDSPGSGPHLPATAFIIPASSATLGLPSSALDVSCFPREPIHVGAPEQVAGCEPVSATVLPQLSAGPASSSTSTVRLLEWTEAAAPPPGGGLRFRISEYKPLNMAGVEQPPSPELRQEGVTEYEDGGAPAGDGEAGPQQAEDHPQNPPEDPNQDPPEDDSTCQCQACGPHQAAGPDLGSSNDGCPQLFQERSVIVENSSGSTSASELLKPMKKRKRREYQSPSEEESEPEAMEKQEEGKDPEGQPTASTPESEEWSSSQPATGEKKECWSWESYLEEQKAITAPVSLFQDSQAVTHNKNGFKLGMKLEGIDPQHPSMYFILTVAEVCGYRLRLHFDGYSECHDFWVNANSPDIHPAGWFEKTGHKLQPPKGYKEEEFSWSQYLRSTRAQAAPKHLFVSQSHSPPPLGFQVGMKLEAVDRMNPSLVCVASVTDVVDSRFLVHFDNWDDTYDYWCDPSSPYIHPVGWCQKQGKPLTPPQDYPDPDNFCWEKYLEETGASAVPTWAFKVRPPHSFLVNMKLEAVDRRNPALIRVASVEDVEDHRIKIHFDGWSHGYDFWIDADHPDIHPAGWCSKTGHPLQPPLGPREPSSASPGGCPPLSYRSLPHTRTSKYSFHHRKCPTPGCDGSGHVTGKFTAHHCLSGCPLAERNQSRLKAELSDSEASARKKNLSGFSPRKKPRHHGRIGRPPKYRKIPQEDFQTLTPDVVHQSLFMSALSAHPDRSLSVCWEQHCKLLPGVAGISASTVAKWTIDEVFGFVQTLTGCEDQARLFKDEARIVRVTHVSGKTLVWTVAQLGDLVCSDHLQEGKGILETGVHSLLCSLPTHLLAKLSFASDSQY
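L3MBTL1 50 nM + b-AHA-H3(1-15)K9me1 75 nM, 30 min RT; compound added, 30 min RT; streptavidin donor/Ni-chelate acceptor beads 10 ug/mL each final, 30 min RT dark; AlphaScreen read.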
Pol eta inh-1 – qHTS for Inhibitors of Polymerase Eta; DNA polymerase eta (Homo sapiens), Q9Y253; recombinant Pol eta, fluorescent DNA replication assay; Potency, µM (highest dose often 114 µM), inactives show at the highest dose activity change, negative = inhibition, usual class: inhibitors; 390,000 compounds, 1.2% hits; AID 588591, 2011; further: potency means the concentration at half of the fitted maximal effect; on the % scale 0 is the no-effect control and ±100 the full control effect
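Pol eta at 10 nM preincubated with compounds 15 min at room temperature; reaction started with fluorescent substrate (50 nM final) and read kinetically at 0 and 10 min.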
POLI inh – qHTS for Inhibitors of Polymerase Iota. Potency, µM (highest dose often 115 µM), inactives show top-dose activity, negative = inhibition, most hits filed as inhibitors. Pol iota fluorescent replication assay, 10 min. 390,000 compounds, 1% hits. AID 588590, 2011; further: potency means the concentration at half of the fitted maximal effect
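Pol iota at 10 nM preincubated 15 min with compounds at room temperature; reaction started with fluorescent substrate, 50 nM final. Fluorescence read kinetically at 0 and 10 min; buffer-only wells as negative control.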
Pol beta inh – qHTS Assay for Inhibitors of DNA Polymerase Beta; P06746; Pol beta primer extension/strand displacement, fluorescence kinetic; Potency, µM (doses to about 114 µM), inactives show top-dose activity change, negative = inhibition, usual class: inhibitors; 340,000 compounds, 1.3% hits; further: potency means the concentration at half of the fitted maximal effect; on the % scale 0 is the no-effect control and ±100 the full control effect
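Enzyme-only controls used 10 nM Pol beta; buffer lacking enzyme served as negative control. Compound preincubated 15 min, then 50 nM substrate added; 0 and 10 min reads at room temperature.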
Pol kappa inh-1 – qHTS for Inhibitors of Polymerase Kappa | DNA polymerase kappa (Homo sapiens), Q9UBT6 | purified Pol kappa, fluorescent DNA synthesis assay, 10 min | Potency, µM (doses to about 107 µM), without a hit: top-dose activity, negative = inhibition, actives largely listed as inhibitors | 400,000 compounds, 0.53% hits | AID 588579, 2011; further: potency means the concentration at half of the fitted maximal effect; on the % scale 0 is the no-effect control and ±100 the full control effect
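10 nM Pol kappa was preincubated with compounds for 15 min at room temperature. Reaction started with 50 nM (final) substrate. Fluorescence read kinetically at 0 and 10 min.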
GALK confirm – Confirmation Assay for Inhibitors of Human Galactokinase (GALK); shares compounds with Pol eta inh-1; purified GALK, Kinase-Glo ATP depletion luminescence; Potency, µM (highest dose often 115 µM), for inactives: at the highest dose activity, negative = inhibition, actives largely listed as inhibitors; 150 compounds, 70% hits
Redox cycling – Confirmatory Assay for Inhibitors of Human Galactokinase (GALK): Phenol-HRP redox assay counterscreen; Potency, µM (doses to about 115 µM), inactives show at the top dose activity change, negative = H2O2 signal, actives largely listed as inhibitors; 150 compounds, 40% hits; Phenol red-HRP H2O2 redox cycling, absorbance 600 nm; shares compounds with Pol eta inh-1
HEK293 tox – Secondary Assay for Inhibitors of Human Galactokinase (GALK): HEK-293 Cell Viability Assay; Potency, µM (highest dose often 46.1 µM), inactives show at the top dose activity change, negative = cytotoxicity, usual class: inhibitors; AID 2547, 2010; shares compounds with Pol eta inh-1; HEK-293 viability, ATP luminescence (CellTiter-Glo), 24/48 h; 170 compounds, 10% hits; further: potency means the concentration at half of the fitted maximal effect; on the % scale 0 is the no-effect control and ±100 the full control effect
Pol kappa inh-2 – qHTS for Inhibitors of Polymerase Kappa: Confirmatory Assay for Cherry-picked Compounds | shares compounds with Pol eta inh-1 | purified Pol-kappa, fluorescent strand-displacement substrate | Potency, µM, most hits filed as inhibitors | 920 compounds, 76% hits; further: potency means the concentration at half of the fitted maximal effect
Pol eta inh-2 – qHTS for Inhibitors of Polymerase Eta: Confirmatory Assay for Cherry-picked Compounds; Pol eta primer extension, TAMRA/BHQ fluorescence, 10 min; 2,600 compounds, 64% hits; shares compounds with Pol eta inh-1; Potency, µM, actives largely listed as inhibitors; AID 720502, 2013; further: potency means the concentration at half of the fitted maximal effect
An asterisk follows results filed as active; ? = inconclusive; . = no result given; ! = a repeat was not active; [ ] = dose if it differs, or a comment. The call rests on the fitted dose curve; in most records, active means well fitted curve in the direction sought with a large enough effect; inconclusive means small, poorly fitted or top-dose-only effect, or another doubt; inactive means no such curve, though single readings can be large; an effect the other way counts as inactive or inconclusive.

SMILES	L3MBTL1 inh	Pol eta inh-1	POLI inh	Pol beta inh	Pol kappa inh-1	Pol eta inh-2	others
CCN(c1cccc(C)c1)S(=O)(=O)c1nnc(NC(=O)c2cccs2)s1	.	-24.5%	12.6%	0.4%	1.0%	.
CC(C(=O)O)c1cccc(C(=O)c2ccccc2)c1 (configuration not stated)	.	-0.1%[57.1 µM]	6.2%[58.9 µM]	4.1%	-0.6%[60.1 µM]	.
COc1cc(C2CC(=O)Oc3c2c(=O)n(C)c2ccccc32)ccc1O (configuration not stated)	?	35.5µM*	?	?	?	?	Pol kappa inh-2=47.4*
CCCSC1=N/C(=C\c2ccc([N+](=O)[O-])o2)C(=O)S1	?	?	?	2.82µM*	20µM*	75.7*
O=C(CCc1nc2ccccc2c(=O)[nH]1)Nc1ccc(F)c([N+](=O)[O-])c1	?	?	49.0%	?	-35.0%	67.5*
Cc1ccc(/C=C/c2nc3ccccc3c(=O)[nH]2)cc1	3.7%	1.7%	20.7%	-2.7%	-6.0%	.
Cc1cc2c(cc1S(=O)(=O)Nc1cccc(C(F)(F)F)c1)OCCN2C	.	-19.4%	7.4%	-6.0%	-2.5%	.
Oc1ccc(Cl)cc1C1C=C(c2ccc3c(c2)OCO3)NC(c2ccc(Cl)cc2)N1 (configuration not stated)	.	.	?	.	-0.4%	.
Cc1cc(C(F)(F)F)nc(SCc2ccc(C(=O)O)o2)n1	?	8.91µM*	22.4µM*	39.8µM*	-32.2%	?
O=C(C[n+]1ccccc1Br)c1ccc(O)c(O)c1	.	.	-2.0%	.	1.3%	.
CC(C)Oc1ccc(CNC(=O)c2ccc(CN3CC(=O)N4CCCCC4C3=O)cc2)cc1 (configuration not stated)	.	-3.9%	-6.9%	36.6%	-4.4%	.
COc1ccc2oc(C(=O)Nc3ccc(N4CCOCC4)cc3)c(C)c2c1	?	12.6µM*	?	.	?	37.9*
Cc1cc(C)nc(NS(=O)(=O)c2ccc(-n3cccc3)cc2)n1	.	10µM*	?	31.6µM*	79.4µM*	53.6*
CC(C)(C)c1ccc2c(c1)OC(C(=O)N/N=C\c1ccc(-c3cccc(C(=O)O)c3)o1)CO2 (configuration not stated)	15.8µM*	11.2µM*	?	-36.6%	?	16.9*
COc1ccc(Nc2nn(-c3ccc(OC(F)(F)F)cc3)nc2C(C)=O)cc1	.	-19.8%	28.5%	-0.9%	-16.0%	.
COc1cc(C2C3=C(Nc4nc(N)[nH]c(=O)c42)c2ccccc2C3=O)ccc1O (configuration not stated)	.	22.4µM*	14.1µM*	-11.0%	89.1µM*	37.9*
Cc1ccc(NC(=O)c2c(NC(=O)C(F)(F)F)sc3c2CCCCC3)cc1	.	50.1µM*	?	?	?	?
CCOC(=O)c1c(C)c(-c2ccccc2)n(CC(=O)NCc2cccc(OC)c2)c1C	.	-14.5%	11.4%	3.1%	-1.0%	.
CC(C)(C)C1CCc2oc3ccc(NS(=O)(=O)c4ccc(C(=O)O)cc4)cc3c2C1 (configuration not stated)	.	?	?	?	?	.	Pol kappa inh-2=?
O=C(O)c1cccc(NS(=O)(=O)c2ccc(-c3ccc(S(=O)(=O)Nc4cccc(C(=O)O)c4)cc3)cc2)c1	-11.9%	?	?	?	50.1µM*	?	Pol kappa inh-2=21.2*
COC(=O)c1ccc2c(c1)N(Cc1ccc(F)cc1)C(=O)c1ccccc1S2	.	-16.8%	18.5%	1.5%	-12.2%[60.1 µM]	.
CC(=O)Nc1cccc(NC(=O)CSc2ccc(-c3cccnc3)nn2)c1	.	?	14.1µM*	2.82µM*	89.1µM*	.	Pol kappa inh-2=16.8*
CNC[C@@H]1OCc2ccccc2-c2c(n(C)c3ccccc23)C(=O)N([C@H](C)CO)C[C@H]1C	.	-14.9%	.	.	.	.
Cc1cc2ccccc2n1CCNC(=O)c1ccccc1F	.	-6.1%	-0.1%	-6.5%	-9.2%	.
O=C(O)c1cccc(NC(=O)c2cn(-c3ccccc3)nc2-c2ccc([N+](=O)[O-])cc2)c1	-1.4%	-1.8%	0.5%	?	-17.7%	.
SMILES	L3MBTL1 inh	Pol eta inh-1	POLI inh	Pol beta inh	Pol kappa inh-1	Pol eta inh-2	others
COC(=O)c1cc(C(=O)OC)cc(-n2c(C)cc(C(=O)COC(=O)CNS(=O)(=O)c3ccc(C)cc3)c2C)c1	?	22.4µM*	?	-4.9%	-31.9%	?
CC(CNC(=O)c1ccc(Cn2c(SCc3ccccc3)nc3cccnc32)cc1)c1ccccc1 (configuration not stated)	.	-6.1%	-22.4%	?	-23.1%	.
COc1ccc(OC)c(/C=C2\S/C(=N/NC(=O)c3ccc4ccccc4c3)NC2=O)c1	-7.4%	20µM*	-4.5%	0.3%	-20.9%	.	Pol kappa inh-2=?
Cc1ccccc1NC(=O)Cn1c(=O)n(Cc2ccc3c(c2)OCO3)c(=O)c2oc3ccccc3c21	.	-12.9%	-0.1%	-0.4%	0.9%	.
Cc1ccc2c(c1)C(c1ccc(F)cc1)N(C(=O)c1ccc(OC(C)C)cc1)CC(=O)N2 (configuration not stated)	.	-21.6%	-0.1%	-1.2%	-3.7%	.
CC1CCN(S(=O)(=O)c2ccc3c(c2)C(Cl)(Cl)C(=O)N3)CC1	.	31.6µM*	.	.	.	?
O=C1CS(=O)(=O)C2(C(=O)N(Cc3ccccc3)c3ccccc32)N1c1ccccc1 (configuration not stated)	.	-11.9%	15.4%	5.6%	4.5%	.
COc1ccc(C(=O)Nc2ccc(C(=O)OCc3cc(=O)n4nc(C5CC5)sc4n3)cc2)cc1	.	-3.1%	?	?	-4.9%[60.1 µM]	.
Cc1ccc2oc(-c3ccccc3C(=O)O)cc(=O)c2c1	3.8%	-0.9%	-1.1%	?	-7.7%	.
COc1cc(Cl)cc(C2NC(=O)NC(C)=C2C(C)=O)c1OCC(=O)O (configuration not stated)	.	25.1µM*	?	15.8µM*	?	?
O=C(COC(=O)c1cc(S(=O)(=O)N2CCOCC2)ccc1Cl)NCc1ccco1	-2.6%	-14.4%	6.7%	.	-13.3%	.

Compound activity as filed in PubChem BioAssay.
